Rows were chosen to be rich in hits. Some 3.1% of all compounds tested hit in one or more screens of this group.
ATG4B inhibitor: inhibitors of human ATG4B cysteine protease; AID 504462; 340,000 compounds, 0.51% hits; ATG4B cleavage of LC3-PLA2, NBD-HPC fluorescence, 1 h; inhibition, % at 8.33 µM; Q9Y4P1; in the data active = inhibition above about 40%
Calb FLC: C. albicans growth modulation with fluconazole | C. albicans CaCi-2 (fluconazole-resistant clinical isolate) + fluconazole, Alamar Blue growth, 48 h | growth inhibition, % (no concentration beside the values) | 300,000 compounds, 0.57% hits;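 active = growth inhibition above about 58% in most replicates, limit read from the data, passing the limit was not always enough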;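 note: all wells also contain fluconazole at 8 µg/ml as a sub-toxic cotreatment; 0% = median of DMSO wells and 100% = median of geldanamycin control wells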
FAS TE block: blocks the thioesterase domain of human fatty acid synthase. inhibition, % at 15 µM. 360,000 compounds, 0.67% hits. recombinant FAS-TE, OMFH fluorogenic substrate, fluorescence endpoint;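 active = compounds whose normalised, plate-corrected inhibition of enzyme fluorescence in the single-dose primary screen is 50% or more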;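 note: 0% = DMSO with enzyme and 100% = substrate without enzyme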
NadD block: blocks S. aureus nicotinate mononucleotide adenylyltransferase | purified NadD enzyme, colorimetric absorbance read-out | inhibition, % at 20 µM | 360,000 compounds, 0.78% hits | AID 602399; in the data active = inhibition above about 26%
Mot1-301 SUMO: blocks SUMOylation pathway, rescuing yeast Mot1-301 growth; growth rescue, % at 18.8 µM; S. cerevisiae Mot1-301 growth rescue, ATP luminescence, 38.5C; percent above DMSO median, 100 means doubled; 320,000 compounds, 1% hits; AID 2716;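 active = every valid replicate shows activation above 250% relative to neutral control wells; inactive = the rest, any valid replicate at or below 250%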;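 note: OY570 slx delta 5 strain wells were the positive control but not used for scaling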
The depositor's hits bear a star.

Cc1cccc(-n2ccnc2CN2CCC(CO)(Cc3ccccc3)CC2)c1 was read as ATG4B inhibitor 4, Calb FLC -16, FAS TE block -3, NadD block -3 and Mot1-301 SUMO 643*.
For COCCn1nnnc1C(c1ccc(OC)cc1)N1CCN(C(=O)c2ccco2)CC1 (configuration not stated) the results were ATG4B inhibitor -3, Calb FLC 10, FAS TE block -4, NadD block -20 and Mot1-301 SUMO -13.
`O=C(O)C1C2CCC(O2)C1C(=O)Nc1ccc(F)c(Cl)c1` (configuration not stated) gave ATG4B inhibitor -4, Calb FLC 4, FAS TE block -10, NadD block -6 and Mot1-301 SUMO 13.
`Cc1ccc(O)c(C(=O)c2cnn(C(=O)Cc3csc(C)n3)c2)c1` gave ATG4B inhibitor 43*, FAS TE block 3, NadD block 2 and Mot1-301 SUMO 61.
For CCOC(=O)c1c(C)nc2sc(C(=O)Nc3ccc(OC)cc3)c(N)c2c1-c1ccc(OC)cc1 the results were ATG4B inhibitor -17, Calb FLC -3, FAS TE block 31 and NadD block 3.
CCc1ccc(NC(=O)C(=O)c2ccccc2NC(C)=O)cc1 was read as ATG4B inhibitor -4, FAS TE block 3, NadD block 0 and Mot1-301 SUMO -16.
O=[N+]([O-])c1ccc(Cl)c2c1C1C=CCC1C(c1ccccn1)N2 (configuration not stated) was read as ATG4B inhibitor 0, Calb FLC 23, FAS TE block 33, NadD block 41* and Mot1-301 SUMO -22.
Screening CC(C)C(=O)Nc1nnc(CSCc2ccccc2F)s1 returned ATG4B inhibitor -10, Calb FLC 6, FAS TE block -7, NadD block 4 and Mot1-301 SUMO 117.
CCCCCCCSc1nc(N)cc(=O)[nH]1 was read as ATG4B inhibitor -8, Calb FLC 103*, FAS TE block -7, NadD block 1 and Mot1-301 SUMO 1.
O=C1CN(C(=O)c2ccccc2F)C(c2ccc(F)cc2)c2cc(Br)ccc2N1 (configuration not stated) was read as ATG4B inhibitor -7, Calb FLC 1, FAS TE block 6, NadD block -1 and Mot1-301 SUMO 102.
O=C1NN(c2ccc(F)cc2)C(=O)/C1=C/c1cccs1 was read as ATG4B inhibitor 16, Calb FLC 101*, FAS TE block -9, NadD block -8 and Mot1-301 SUMO 85.
Screening CC(C)NC(=O)C(=O)NCc1ccccn1 returned ATG4B inhibitor 0, Calb FLC 4, FAS TE block -3, NadD block -6 and Mot1-301 SUMO 6.
Screening Nc1c2c(nc3sc4c(c13)CCCCC4)CCCCC2 returned ATG4B inhibitor 1, Calb FLC 95*, FAS TE block -3, NadD block -2 and Mot1-301 SUMO -13.
Cc1cc(/C=C2\SC(=S)NC2=O)c(C)n1-c1cccc(O)c1 was read as ATG4B inhibitor 17, Calb FLC 16, FAS TE block 21, NadD block 30* and Mot1-301 SUMO -3.
Cc1ccc2sc(N(CCCN(C)C)C(=O)CCS(=O)(=O)c3ccccc3)nc2c1C was read as ATG4B inhibitor -2, Calb FLC -6, FAS TE block 1, NadD block -2 and Mot1-301 SUMO 43.
CC1Sc2ccc(S(=O)(=O)N3CCC(C(=O)NCC(C)c4ccccc4)CC3)cc2NC1=O (configuration not stated) was read as ATG4B inhibitor 0, Calb FLC -10, FAS TE block 4, NadD block -4 and Mot1-301 SUMO 0.
Cc1ccccc1NCC(=O)N/N=C/c1c(C)c(C(=O)c2ccc(Cl)cc2)n2ccccc12 was read as ATG4B inhibitor -4, Calb FLC -16, FAS TE block 14, NadD block 27 and Mot1-301 SUMO 10.
`COc1ccc(CCNC(=O)c2c(O)c3cccc4c3n(c2=O)CC4)cc1` gave ATG4B inhibitor -4, Calb FLC -20, FAS TE block 13, NadD block -1 and Mot1-301 SUMO -4.
O=C(CCCC(=O)N(c1ccc2c(c1)OCCO2)C(C(=O)NC1CCCCC1)c1ccc(F)cc1)Nc1ccccn1 (configuration not stated) was read as ATG4B inhibitor 0, Calb FLC 12, FAS TE block 2, NadD block 8 and Mot1-301 SUMO -6.
For CCCNC(=O)C1(CC2CC(c3ccccc3)=NO2)CCN(C(=O)C2(C)CC2)CC1 (configuration not stated) the results were ATG4B inhibitor -9, Calb FLC -16, FAS TE block -11, NadD block 2 and Mot1-301 SUMO 355*.
For COC(=O)C1CCN(C(=O)CN(C)Cc2ccc(C(C)(C)C)cc2)CC1 the results were ATG4B inhibitor -5, Calb FLC 80*, FAS TE block -1, NadD block -3 and Mot1-301 SUMO 57.
`CCc1ccc(C(=O)NNc2ccc(F)cc2)cc1` gave ATG4B inhibitor 0, Calb FLC 80*, FAS TE block -1, NadD block -3 and Mot1-301 SUMO 319*.
Screening CNC1=C(N(C(C)=O)c2ccc(Br)cc2)C(=O)c2ccccc2C1=O returned ATG4B inhibitor -8, Calb FLC 103*, FAS TE block -7, NadD block -5 and Mot1-301 SUMO -8.
Cc1nnsc1Sc1ccccn1 was read as ATG4B inhibitor 11, Calb FLC 10, FAS TE block -3, NadD block 0 and Mot1-301 SUMO -9.
`CN(C)c1ccc(N=Cc2cccn2C)cc1` gave ATG4B inhibitor 0, Calb FLC 85*, FAS TE block -8, NadD block 2 and Mot1-301 SUMO -13.
`O=C(Nc1cc(Sc2ccccn2)cc([N+](=O)[O-])c1)c1cccc(Cl)c1` gave ATG4B inhibitor 13, Calb FLC 113*, FAS TE block 28, NadD block 3 and Mot1-301 SUMO 246.
For Cc1nc2c(OCCN3C(=O)c4ccccc4C3=O)cccn2c1N(C)C(=O)CCC1CCCC1 the results were FAS TE block 1 and NadD block -2.
`COc1ccc(CNC(=O)C2CCN(S(=O)(=O)c3ccc4c(c3)CC(C)N4C(=O)C3CC3)CC2)cc1` (configuration not stated) gave ATG4B inhibitor -12, Calb FLC -3, FAS TE block 0, NadD block -8 and Mot1-301 SUMO -9.
CNC(=O)c1ccc2c(c1)nnn2C was read as ATG4B inhibitor -1, Calb FLC 106*, FAS TE block -18, NadD block -5 and Mot1-301 SUMO -3.
Screening O=C(COC(=O)c1cc(S(=O)(=O)N2CCOCC2)ccc1O)Nc1cc(S(=O)(=O)N2CCCC2)ccc1Cl returned ATG4B inhibitor -4, Calb FLC -3, FAS TE block -2, NadD block 12 and Mot1-301 SUMO 352*.

Bioassay records: PubChem, several laboratories
